Compound activity as filed in PubChem BioAssay.
Only some compounds are listed: those with a hit (about 2.3% of all), similar ones and a draw of the others.
MmCpn inh = inhibitors of Methanococcus maripaludis chaperonin TRiC (MmCpn); purified Mm-Cpn ATPase, ADP Transcreener TR-FRET; Potency, µM (highest dose often 76.9 µM), for inactives: at the highest dose activity, negative = inhibition, most hits filed as inhibitors; 0.031% of 330,000 active; AID 504842; further: potency means the concentration at half of the fitted maximal effect; on the % scale 0 is the no-effect control and ±100 the full control effect; nearly all actives have a fitted effect of over 80% in size
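Eu-cryptate anti-ADP/ADP-d2 competition gives a ratio inversely related to ADP. Enzyme at 25 nM was pre-exposed to compound for 10 min, then given 10 uM ATP for 30 min, 37°C throughout.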
Abeta rescue = A-beta toxicity reversal in yeast; 0.063% of 410,000 active; AID 1347071; Potency, µM (doses to about 46.1 µM), actives largely listed as activators; yeast expressing A-beta42, growth rescue, OD600, 48 h; response scale: 0% DMSO, 100% iron-clioquinol control; further: potency means the concentration at half of the fitted maximal effect; nearly all actives have a fitted effect of over 55% in size
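Yeast A-beta toxicity model in growth medium with pinned compounds, 48 h at 30 C; growth read as absorbance at 600 nm. Normalized to FeCl3/clioquinol equimolar mix (positive) and DMSO (negative).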
FUS suppressor = FUS proteinopathy suppression in yeast. S. cerevisiae FUS-expressing, growth rescue, OD600, 24 h. Potency, µM (doses to about 76.6 µM), usual class: activators. 0.24% of 390,000 active. AID 1347120;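 further: potency means the concentration at half of the fitted maximal effect; plate controls were DMSO vehicle for no effect and reference control for full effect; nearly all actives have a fitted effect of over 55% in size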
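FUS-expressing yeast, raffinose-pregrown, induced in 2% galactose minimal medium at OD 0.005; compounds in a dilution series, 24hr at 30C. Growth restoration read as absorbance at 600 nm. CP55940 positive control, DMSO negative.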
aSyn yeast inh = alpha-synuclein toxicity inhibition in yeast | Yeast expressing alpha-synuclein, growth rescue, BacTiter-Glo, 24 h | Potency, µM (doses to about 46.1 µM), without a hit: top-dose growth rescue (activation), hits mostly activators | 0.14% of 370,000 active; further: potency means the concentration at half of the fitted maximal effect; % of control where 0% means no effect; nearly all actives have a fitted effect of over 65% in size
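Galactose-induced alpha-syn yeast (OD600=0.02, raffinose-pregrown) + pinned cpd, 24 hr, 30 deg C; growth by BacTiter-Glo luminescence. Growth restoration scores as activation.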
CCT modulator = modulators of cytosolic chaperonin (CCT/TRiC) activity; purified chaperonin ATPase assay, HTRF ADP detection, 30 min; 0.3% of 360,000 active; activity change, % (concentration not given with the values), hits read low; in the data active means activity change below about -30%; further: on the % scale 0 is the no-effect control and ±100 the full control effect
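ATPase activity: ADP formed was measured by HTRF Transcreener (665/615 nm ratio) after 30 min at 37 deg C with 10 uM ATP. Compounds screened at one 76 uM concentration against 40 or 20 nM TRiC in Tris pH 7.4/KCl/MgCl2/DTT buffer.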
TDP43 rescue = inhibitors of TDP-43 toxicity in yeast. TDP-43 expressing yeast growth rescue, BacTiter-Glo, 24 h. Potency, µM (titrated, usually from 46.1 µM), inactives show at the highest dose growth rescue (activation), actives largely listed as activators. 1.8% of 410,000 active. AID 652104; further: potency means the concentration at half of the fitted maximal effect; % of control where 0% means no effect; nearly all actives have a fitted effect of over 50% in size
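Growth rescue of TDP-43-toxic yeast measured as ATP luminescence (BacTiter-Glo). Cells grown to mid-log in raffinose, induced in galactose at OD600=0.02, exposed to compound 24 hr at 30 deg C.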
* marks the source's active call; other numbers are inactive results; i = inactive; ? = inconclusive; nt = no result given; [ ] = remark or other dose. Unless noted, the call rests on the fitted dose curve; in most records, active means well fitted curve in the direction sought with a large enough effect; inconclusive means small, poorly fitted or top-dose-only effect, or another doubt; inactive means no such curve, though single readings can be large; an effect the other way counts as inactive or inconclusive.

SMILES	MmCpn inh	Abeta rescue	FUS suppressor	aSyn yeast inh	CCT modulator	TDP43 rescue
CCCC(C)c1nc(C(N)=O)c2[nH]c(=O)n(-c3ccc(OC)cc3OC)c2n1 (stereo not given)	0.1%	i	i	-0.8%	-78.0*	4.0%
S=C(c1ccc(-c2cc(Cl)ccc2Cl)o1)N1CCOCC1	-0.2%	i	i	-12.9%	-0.1	12.6µM*
COCCCN=C(c1ccco1)n1c(=S)nc(-c2ccco2)n(CCCOC)c1=S	-0.6%	i	28.2µM*	-27.4%	-2.1	-15.5%
OC(c1ccccc1)(c1nc(-c2ccc3ccccc3c2)cs1)C(F)(F)F (stereo not given)	nt	i	i	17.3%	-2.0	-7.9%
N#Cc1nc(COc2cccc(Cl)c2)oc1NCCc1ccccc1	nt	i	i	nt	nt	16.5%
CCOC(=O)C1=C(C)Nc2nc(=S)[nH]n2C1c1ccc(Cl)cc1 (stereo not given)	-2.3%	i	i	?	0.8	22.4µM*
O=C(Nc1ccc(N2CCN(C(=O)c3ccccc3)CC2)cc1)c1cc([N+](=O)[O-])ccc1N1CCOCC1	-3.5%	i	35.5µM*	1.3%	0.9	-8.4%
Cc1ccccc1C1CCC2(CC1)CCN(CC[C@@H](O)c1ccccc1)C2=O (stereo not given in full)	nt	nt	i	nt	nt	nt
Cc1nn2c(=O)cc(COC(=O)c3ccc(NC(=O)CCc4ccccc4)cc3)nc2s1	nt	i	i	nt	nt	26.7%
COc1cc(C(=O)N2CCc3c([nH]c4ccccc34)C2c2ccccc2)cc(OC)c1OC (stereo not given)	nt	i	?	nt	nt	8.4%
COC(C(=O)C(O)C(C)O)C1Cc2cc3cc(OC4CC(OC5CC(O)C(O)C(C)O5)C(O)C(C)O4)c(C)c(O)c3c(O)c2C(=O)C1OC1CC(OC2CC(OC3CC(C)(O)C(O)C(C)O3)C(O)C(C)O2)C(O)C(C)O1 (stereo not given)	nt	nt	nt	-21.3%	nt	nt
CCOc1cccc(-c2nn3c(-c4cccc(C)c4)nnc3s2)c1	nt	nt	i	nt	nt	nt
COc1ccccc1NC(=O)OC1CC2CC1[C@H]1CCCCN1[C@H]2C (stereo not given in full)	nt	nt	i	nt	nt	nt
CCN(CC)C(=O)Cn1c2ccccc2c2nc3n(c(=O)c21)CCS3	nt	nt	i	nt	nt	nt
Cn1ccc2ccc(C3=CC(=O)C[C@H](c4ccc(F)cc4)C3)cc21	-18.2%	i	i	11.9%	-1.7	15.8µM*
Brc1ccc(Nc2c3c(nc4nncn24)CCC3)cc1	nt	i	i	nt	nt	12.6µM*
O=C(Cn1cc(SCc2ccc(C(F)(F)F)cc2)c2ccccc21)N1CCCC1	nt	i	?	nt	nt	35.5µM*
CCCCCCCCN1C(=O)[C@@H](CC(=O)N2CCOCC2)C[C@@]2(C(=O)OC)C1=C[C@H](C(C)C)O[C@@H]2C1CC1	nt	nt	8.91µM*	nt	nt	nt
COc1ccc(C(C)=O)cc1COC(=O)C1CCN(C(=O)c2ccc(Cl)cc2)CC1	0.2%	i	?	0.7%[1.84 µM]	0.3	20µM*
Cc1ccc(Cl)cc1NC(=O)Cn1c(=O)c(CNc2ccccc2)cc2cc3c(cc21)OCCO3	nt	i	28.2µM*	2.9%	nt	-19.2%
CCOC(=O)Cn1c(-c2cccnc2Cl)nc2cc(C)c(C)cc21	0.3%	i	i	-6.9%	-33.9*	-28.0%
Cc1ccc(OCC(=O)NNC(=S)NC(=O)C2CC2)c(C)c1	1.4%	nt	nt	nt	nt	nt
COc1ccccc1C(O)c1nccn1Cc1ccccc1 (stereo not given)	nt	nt	nt	1.5%	nt	nt
CN1CCC2(CC1)N=C(c1ccc(F)cc1)C(=S)N2C(=O)c1ccc(C(C)(C)C)cc1	1.4%	i	i	13.9%	1.6	20µM*
Cc1ccc(N2C(=O)CSC23C(=O)N(CC(=O)NCc2ccccc2)c2ccccc23)cc1C (stereo not given)	nt	i	i	2.1%	nt	24.2%
SMILES	MmCpn inh	Abeta rescue	FUS suppressor	aSyn yeast inh	CCT modulator	TDP43 rescue
Cc1ccc(-n2c(C3CC3c3ccc(Cl)cc3)n[nH]c2=S)cc1 (stereo not given)	0.3%	i	i	-0.8%	1.2	-18.9%
CCOC(=O)C1CCN(C(=O)c2c(C)oc3c2C(=O)c2ccccc2C3=O)CC1	1.4%	i	i	-3.0%	-5.4	0.0%
COc1ccccc1CCC[C@@H](CCS(=O)(=O)C(C)C)CC1CCCCC1	nt	nt	i	nt	nt	nt
c1ccc(Nc2ncnc3sc4c(c23)CCC4)cc1	?	i	i	3.3%	2.2	1.6%
CCOC(=O)C1=CCN(S(=O)(=O)c2ccccc2)C1c1ccc(Cl)cc1 (stereo not given)	nt	i	i	28.5%	0.7	35.5µM*
Cn1c(/C(C#N)=C/c2ccccc2Br)nc2ccccc21	nt	i	i	nt	nt	11.2µM*
Nc1ccccc1SC(CC(=O)c1ccccc1)c1cccc([N+](=O)[O-])c1 (stereo not given)	nt	i	i	19.0%	0.8	25.1µM*
CC(C)(C)NC(=O)C(c1ccc(C(F)(F)F)cc1)n1c(=O)c(-c2cc3ccccc3[nH]2)nc2ccccc21 (stereo not given)	nt	?	i	7.08µM*	nt	?
CNC(=O)COC(=O)c1cc(SC)ccc1Cl	-0.8%	i	i	0.3%	-3.4	?
COc1ccc(NC(=O)CSc2nc3ccccc3nc2N2CCC(C)CC2)cc1	nt	i	i	nt	nt	11.9%
COC(=O)[C@@]12C[C@@H](CC(=O)NCc3ccc(OC)c(OC)c3)C(=O)N(Cc3ccc4c(c3)OCO4)C1=CCC(C)(C)C2	nt	i	12.6µM*	-0.6%	nt	-2.0%
CC1CCN(C(=O)CSc2c3c(nc4cc(Cl)ccc24)CCCC3)CC1	nt	i	?	nt	nt	?
COc1ccc(-c2nc3c4ccccc4ccn3c2Cc2ccccc2C(F)(F)F)cc1OC	nt	i	?	16.6%	-0.6	20µM*
O=C(NCCc1ccc(F)cc1)c1cc2ccccn2n1	nt	nt	i	nt	nt	nt
N/C(=C\c1ccccc1)c1ccncc1	nt	nt	nt	-0.1%	nt	nt
O=C(CCC1N=C2c3ccccc3N=C(SCC(=O)Nc3ccc(F)cc3)N2C1=O)NCc1cccs1 (stereo not given)	nt	i	?	nt	nt	35.5µM*
Cc1cc(C)c(C#N)c(Sc2ccc(N)cc2)n1	-1.9%	i	nt	9.5%	-3.2	16.1%
Cc1ccc(C(=O)NC(=S)/C=C2\N(C)c3ccccc3C2(C)C)cc1	-5.7%	i	i	-27.6%	0.6	8.5%
CCN(CC)c1ncnc2scc(C3COc4ccccc4O3)c12 (stereo not given)	-3.4%	i	i	2.3%	0.8	17.8µM*
CC(=O)N1CC(c2ccccc2)C(c2ccc(Cl)cc2)=N1 (stereo not given)	-2.1%	i	nt	11.1%	-2.0	11.2µM*
O=C(Nc1cc2ccc(O)cc2oc1=O)c1ccc(F)cc1	nt	i	i	nt	nt	16.7%
Cc1nn(-c2ccccc2)c(N)c1Sc1ccccc1[N+](=O)[O-]	0.4%	i	i	12.8%	-1.8	16.4%
C/C(=N\Nc1cc(-c2ccccc2)nc(-c2ccc(Br)cc2)n1)c1cccc(N)c1	nt	i	12.6µM*	-2.4%	-65.4*	27.4%
COC(=O)[C@@]12C[C@@H](CC(=O)NCCC(C)C)C(=O)N(Cc3cccc4ccccc34)C1=CCC(C)(C)C2	nt	i	14.1µM*	2.0%	nt	-1.1%
